Reference: PubChem BioAssay AID1159580 (chemical genetic matrix, 2015)
Where “and” joins values, the source holds several entries; their conditions need not be identical. Identical values can stand only once. About 2,000 (36%) of roughly 5,500 compounds were called active. Another 18% or so got no clear call; they are omitted. Rule as the data show it: active = normalized growth mostly below about 0.91 (no sharp cut-off); inconclusive = no clear call, values can overlap the other calls; inactive = mostly above about 0.92. The list shows a part of the results.

Assay: chemical genetic growth profiling, strain panel (AID 1159580);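 also: tested at 20 µM; growth read once vehicle control cultures reached saturation at 30 °C; 1 = growth at the plate median or of vehicle wells; lower values mean less growth of the strain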
Conditions: S. cerevisiae deletion strains, growth OD

Measured: normalized growth

C[C@@H]1CC[C@@]23CCC4(C)[C@@](C=CC5[C@@]6(C)CCC(=O)C(C)(C)C6CC[C@]54C)(OC2=O)C3[C@H]1C (stereo not given in full)
inactive: locus YAL013W, strain DEP1, active compounds read low 1.03 | locus YAL021C, strain ccr4, active compounds read low 0.998 | locus YAL026C, strain drs2, active compounds read low 1.01 | locus YAL030W, strain snc1, active compounds read low 0.998 | locus YBL061C, strain skt5, active compounds read low 0.994 | locus YBR009C, strain hhf1, active compounds read low 1.02 | locus YBR021W, strain FUR4, active compounds read low 1.01 | locus YBR023C, strain chs3, active compounds read low 1 | locus YBR171W, strain sec66, active compounds read low 0.99 | locus YBR229C, strain ROT2, active compounds read low 1.02 | locus YBR231C, strain swc5, active compounds read low 1.01 | locus YBR279W, strain paf1, active compounds read low 0.99 | locus YCL011C, strain gbp2, active compounds read low 1.02 | locus YCL016C, strain dcc1, active compounds read low 0.981 | locus YCL029C, strain bik1, active compounds read low 1.03 | locus YCL061C, strain MRC1, active compounds read low 1.01 | locus YCL069W, strain vba3, active compounds read low 0.997 | locus YCR088W, strain abp1, active compounds read low 0.992 | locus YDL005C, strain med2, active compounds read low 1 | locus YDL035C, strain GPR1, active compounds read low 1.02 | locus YDL040C, strain nat1, active compounds read low 0.997 | locus YDL074C, strain BRE1, active compounds read low 1.01 | locus YDL101C, strain DUN1, active compounds read low 1.03 | locus YDL185W, strain tfp1, active compounds read low 0.989 | locus YDL192W, strain arf1, active compounds read low 1.01 | locus YDR001C, strain nth1, active compounds read low 0.987 | locus YDR069C, strain doa4, active compounds read low 1 | locus YDR101C, strain arx1, active compounds read low 1.01 | locus YDR137W, strain rgp1, active compounds read low 1.04 | locus YDR150W, strain NUM1, active compounds read low 1.02 | locus YDR159W, strain sac3, active compounds read low 1 | locus YDR162C, strain NBP2, active compounds read low 1.04 | locus YDR195W, strain ref2 0.957 | locus YDR297W, strain sur2, active compounds read low 1.02 | locus YDR318W, strain mcm21, active compounds read low 1.04 | locus YDR334W, strain swr1, active compounds read low 0.998 | locus YDR335W, strain msn5, active compounds read low 1 | locus YDR388W, active compounds read low 1 | locus YDR392W, strain spt3, active compounds read low 1.01 | locus YDR502C, strain sam2, active compounds read low 1.02 | locus YEL003W, strain gim4, active compounds read low 1.01 | locus YEL037C, strain rad23, active compounds read low 1.01 | locus YEL061C, strain CIN8 (second series), active compounds read low 0.99 | locus YEL061C, strain CIN8, active compounds read low 1.02 | locus YER015W, strain faa2, active compounds read low 1.01 | locus YER016W, strain bim1, active compounds read low 0.993 | locus YER110C, active compounds read low 1.01 | locus YER111C, strain swi4, active compounds read low 0.995 | locus YER155C, strain BEM2 (second series), active compounds read low 1.01 | locus YER155C, strain BEM2, active compounds read low 1.02 | locus YER167W, strain BCK2, active compounds read low 1.01 | locus YFR010W, strain ubp6, active compounds read low 1.02 | locus YGL078C, strain dbp3, active compounds read low 1.01 | locus YGL086W, strain mad1, active compounds read low 1 | locus YGL167C, strain pmr1, active compounds read low 0.994 | locus YGL173C, strain kem1, active compounds read low 1.01 | locus YGL227W, strain vid30, active compounds read low 0.983 | locus YGL240W, strain doc1, active compounds read low 1.03 | locus YGL248W, strain PDE1, active compounds read low 1.02 | locus YGL253W, strain hxk2, active compounds read low 1 | locus YGR135W, strain pre9, active compounds read low 1 | locus YGR229C, strain SMI1, active compounds read low 1.02 | locus YGR252W, strain gcn5, active compounds read low 1.02 | locus YHR013C, strain ard1, active compounds read low 0.986 | locus YHR027C, strain rpn1, active compounds read low 1.01 | locus YHR030C, strain SLT2, active compounds read low 1.02 and 0.996 | locus YHR079C, strain IRE1 (second series), active compounds read low 1.02 | locus YHR079C, strain IRE1, active compounds read low 1.01 | locus YHR129C, strain ARP1, active compounds read low 1.02 | locus YHR142W, strain chs7, active compounds read low 0.97 | locus YHR200W, strain rpn10, active compounds read low 1.02 | locus YIL066C, strain RNR3, active compounds read low 1.03 | locus YIL073C, strain SPO22, active compounds read low 1 | locus YIL125W, strain kgd1, active compounds read low 0.992 | locus YIR030C, strain dcg1, active compounds read low 1.04 | locus YJL092W, strain hpr5, active compounds read low 0.989 | locus YJL095W, strain BCK1 (second series), active compounds read low 1 | locus YJL095W, strain BCK1, active compounds read low 1.04 and 0.991 | locus YJL115W, strain asf1, active compounds read low 0.993 | locus YJL129C, strain trk1, active compounds read low 0.98 | locus YJL134W, strain LCB3, active compounds read low 1.01 | locus YJL154C, strain vps35, active compounds read low 0.981 | locus YJL164C, strain tpk1, active compounds read low 1.01 | locus YJL166W, strain qcr8, active compounds read low 1.01 | locus YJL168C, strain set2, active compounds read low 1.01 | locus YJL187C, strain SWE1 (second series), active compounds read low 1.03 | locus YJL187C, strain SWE1, active compounds read low 0.993 | locus YJR043C, strain POL32, active compounds read low 1.02 | locus YJR066W, strain TOR1, active compounds read low 0.953 | locus YKL009W, strain mrt4, active compounds read low 1.01 | locus YKL068W, active compounds read low 1.02 | locus YKL085W, strain MDH1 (second series), active compounds read low 1 | locus YKL085W, strain MDH1, active compounds read low 1 | locus YKL160W, strain elf1, active compounds read low 0.999 | locus YKR001C, strain vps1, active compounds read low 0.977 | locus YKR026C, strain gcn3, active compounds read low 1 | locus YKR091W, strain srl3, active compounds read low 0.994 | locus YLL001W, strain dnm1, active compounds read low 0.982 | locus YLL026W, active compounds read low 1 | locus YLL041C, strain sdh2, active compounds read low 1 | locus YLR027C, strain aat2, active compounds read low 1.02 | locus YLR039C, strain RIC1, active compounds read low 1.05 | locus YLR058C, strain SHM2, active compounds read low 1.02 | locus YLR102C, strain apc9, active compounds read low 1.01 | locus YLR113W, strain HOG1, active compounds read low 1 | locus YLR221C, strain rsa3, active compounds read low 0.988 | locus YLR258W, strain gsy2, active compounds read low 1.01 | locus YLR262C, strain YPT6 (second series), active compounds read low 1.02 | locus YLR262C, strain YPT6, active compounds read low 1.07 | locus YLR268W, strain sec22, active compounds read low 0.995 | locus YLR320W, strain mms22, active compounds read low 1 | locus YLR330W, strain CHS5, active compounds read low 1.02 | locus YLR342W, strain FKS1 (second series), active compounds read low 1.01 | locus YLR342W, strain FKS1, active compounds read low 1.01 | locus YLR357W, strain rsc2, active compounds read low 0.991 | locus YLR370C, strain arc18, active compounds read low 0.996 | locus YLR384C, strain iki3, active compounds read low 0.989 | locus YLR418C, strain cdc73, active compounds read low 1.01 | locus YML016C, strain PPZ1, active compounds read low 1.02 | locus YML032C, strain rad52, active compounds read low 1.04 | locus YML120C, strain ndi1, active compounds read low 0.994 | locus YML124C, strain tub3, active compounds read low 1.02 | locus YMR058W, strain fet3, active compounds read low 1.01 | locus YMR078C, strain ctf18, active compounds read low 1.09 | locus YMR125W, strain sto1, active compounds read low 0.978 | locus YMR129W, active compounds read low 0.99 | locus YMR205C, strain PFK2, active compounds read low 0.983 | locus YMR223W, strain ubp8, active compounds read low 1.04 | locus YMR231W, strain pep5, active compounds read low 0.993 | locus YMR307W, strain GAS1, active compounds read low 1.06 | locus YNL067W, strain RPL9B, active compounds read low 1.02 | locus YNL071W, strain lat1, active compounds read low 1.01 | locus YNL153C, strain GIM3, active compounds read low 1.03 | locus YNL183C, strain NPR1, active compounds read low 0.964 | locus YNL209W, strain ssb2, active compounds read low 0.988 | locus YNL233W, strain BNI4, active compounds read low 1.03 | locus YNL248C, strain rpa49, active compounds read low 1.02 | locus YNL250W, strain rad50, active compounds read low 1 | locus YNL271C, strain bni1, active compounds read low 1.01 | locus YNL298W, strain CLA4, active compounds read low 1.01 | locus YNL307C, strain MCK1, active compounds read low 1.02 | locus YNL322C, strain KRE1 (second series), active compounds read low 1 | locus YNL322C, strain KRE1, active compounds read low 1.01 | locus YNR049C, strain mso1, active compounds read low 0.994 | locus YNR052C, strain pop2, active compounds read low 1.02 | locus YOL006C, strain TOP1, active compounds read low 1 | locus YOL012C, strain htz1 1.03 | locus YOL147C, strain pex11, active compounds read low 1.01 | locus YOR001W, strain rrp6, active compounds read low 1.02 | locus YOR061W, strain CKA2, active compounds read low 1.01 | locus YOR069W, strain VPS5, active compounds read low 1.01 | locus YOR070C, strain gyp1, active compounds read low 0.995 | locus YOR080W, strain dia2, active compounds read low 0.996 | locus YOR083W, strain WHI5, active compounds read low 1.01 | locus YOR106W, strain vam3, active compounds read low 1 | locus YOR136W, strain idh2, active compounds read low 1.01 | locus YOR144C, strain elg1, active compounds read low 1.02 | locus YOR184W, strain ser1, active compounds read low 1.01 | locus YOR231W, strain MKK1, active compounds read low 1.01 | locus YOR265W, strain rbl2, active compounds read low 1.01 | locus YOR270C, strain vph1, active compounds read low 1.03 | locus YOR290C, strain snf2, active compounds read low 0.97 | locus YOR316C, strain cot1, active compounds read low 1.03 | locus YPL051W, strain arl3, active compounds read low 1.04 | locus YPL078C, strain atp4, active compounds read low 1.01 | locus YPL106C, strain sse1, active compounds read low 1.01 | locus YPL240C, strain hsp82, active compounds read low 0.996 | locus YPL256C, strain CLN2, active compounds read low 0.987 | locus YPR119W, strain clb2, active compounds read low 1.02 | locus YPR141C, strain kar3, active compounds read low 1.04 | locus YPR163C, strain tif3, active compounds read low 1.01 | locus YPR167C, strain met16, active compounds read low 1.01 | strain wtn01, active compounds read low 0.995
active: locus YHR094C, strain hxt1, active compounds read low 1.11 [resistant] | locus YLR371W, strain rom2, active compounds read low 1.1 [resistant]
